# Source: PubChem (National Center for Advancing Translational Sciences (NCATS))
# This is a sample that favours compounds with a hit; in the whole collection about 6.7% have one here.
# KB-V1 MDR tox: qHTS assay for MDR1-selective chemotherapeutics: Primary screen using the drug-selected MDR subline cells KB-V1; AID 1347076, 2019; Potency, µM (highest dose often 46.1 µM), actives largely listed as cytotoxic; KB-V1 MDR cells viability, CellTiter-Glo, 72 h; 400,000 tested, 3.4% active; also: % is scaled to controls: 0 for no effect and ±100 for the full control effect; nearly all actives have a fitted effect of over 60% in size
#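 Potencies derive from concentration-effect curves fitted to normalized luminescence (CellTiter-Glo) of KB-V1 cells treated for 72 h at 37 degrees C in phenol-red-free DMEM containing 10% FBS.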
# KB-3-1 cytotox: qHTS assay for MDR1-selective chemotherapeutics: Primary screen using the parental adenocarcinoma cell KB-3-1 | Potency, µM (doses to about 46.1 µM), actives largely listed as cytotoxic | KB-3-1 viability, CellTiter-Glo ATP luminescence, 72 h | 400,000 tested, 1.4% active; also: % is scaled to controls: 0 for no effect and ±100 for the full control effect; nearly all actives have a fitted effect of over 60% in size
#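 Parental KB-3-1 adenocarcinoma cells in phenol-red-free DMEM with 10% FBS were pin-treated with compounds at several concentrations, incubated 72 h at 37 °C, and viability read by CellTiter-Glo luminescence; concentration-effect curves were fitted after normalization.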
# SW480 rerep: A quantitative high throughput screen for small molecules that induce DNA re-replication in SW480 colon adenocarcinoma cells. SW480 DNA re-replication, Hoechst DNA content imaging, 48 h. Potency, µM (highest dose often 46.1 µM), for the others: top-dose re-replication activation, actives largely listed as activators. 340,000 tested, 1.8% active. AID 624297, 2012; also: % of control where 0% means no effect; nearly all actives have a fitted effect of over 55% in size
#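 Cells (250 per well) received 23 nL compound or DMSO by pin tool and were kept 48 hr at 37 C, 5% CO2. Nuclei were then stained with Hoechst for 40 min and scanned for DNA content.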
# MCF10A rereplic: A quantitative high throughput screen for small molecules that induce DNA re-replication in MCF 10a normal breast cells. 350,000 tested, 2.9% active. Potency, µM (series often up to 46.1 µM), without a hit: top-dose activity, positive = re-replication, usual class: activators. MCF 10A DNA re-replication, Hoechst nuclear intensity, 48 h. AID 624296, 2012; also: % of control where 0% means no effect; nearly all actives have a fitted effect of over 50% in size
# PINK1 modulator: A Quantitative High throughput Screen to Identify Chemical Modulators of PINK1 Expression. PINK1 immunofluorescence, high-content cytometry, 24 h. Potency, µM (series often up to 76.6 µM), for the others: top-dose activation (PINK1 increase), most hits filed as activators. 410,000 tested, 0.2% active. AID 624263, 2012; active = well fitted activation curve with a large enough effect; inconclusive = small, poorly fitted or top-dose-only effect; cell line not stated here; also: % of control where 0% means no effect; nearly all actives have a fitted effect of over 65% in size
#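 Readout is PINK1 immunofluorescence, quantified alongside mitochondrial, cell and nuclear markers by laser-scanning microplate cytometry. Cells from a stable line were exposed to compound titrations (5 concentrations) for 24 hours, with CCCP controls.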
# * = called active by the depositor; i = inactive; ? = inconclusive; / = not tested or not shown; [ ] = another dose, or the depositor's remark. Unless noted, calls follow the shape of the dose curve; as a rule, active = well fitted curve in the direction sought with a large enough effect; inconclusive = small, poorly fitted or top-dose-only effect, or another doubt; inactive = no such curve, though single readings can be large; an effect the other way counts as inactive or inconclusive. Potency is read from the fitted curve at half-maximal effect.
SMILES,KB-V1 MDR tox,KB-3-1 cytotox,SW480 rerep,MCF10A rereplic,PINK1 modulator
O=C(CSCc1ccc(F)cc1)N1CCN(c2ccccc2)CC1,?,i,7%,10%,1%
C[C@H]1CN([C@@H](C)CO)C(=O)CCCn2nncc2CO[C@H]1CN(C)S(=O)(=O)c1ccc2c(c1)OCCCO2,?,i,/,/,2%
CCN(C[C@H]1N[C@@](Cc2ccccc2)(C(=O)OC)[C@H]2C(=O)N(C)C(=O)[C@@H]12)C(=O)COc1ccccc1,i,i,12%,1%,-2%
O=C(NC1CC(=O)N(c2ccc(F)cc2)C1)C1CCCC1 (configuration not stated),/,/,/,/,1%
O=C(CSc1ccc(-c2ccco2)nn1)Nc1ccc(F)cc1,10µM*,i,-11%,7%,3%
Cc1nc(SCC(=O)N2CCN(c3ccccc3)CC2)c2oc3ccccc3c2n1,21µM*,i,-6%,?,-1%
COc1ccc(OC)c(Nc2nc(C3CC3)nc3c2nnn3Cc2ccccc2)c1,2.1µM*,i,-24%,-14%,12%
CC(Sc1nc(-c2ccccc2)cc(C(F)(F)F)n1)C(=O)N1CCCCC1 (configuration not stated),?,i,?,21µM*,-1%
Cn1nnnc1Sc1ncnc2scc(-c3ccc(C(F)(F)F)cc3)c12,18µM*,?,6%,2.1µM*,-1%
O=C(Nc1cccc2ncccc12)c1ccc([N+](=O)[O-])o1,?,i,1.5µM*,4.6µM*,7%
CC(=O)N1CCN(c2ccc(NS(=O)(=O)c3ccc4c(c3)CC(=O)N4)cc2)CC1,i,?,/,/,/
COc1cccc2c1CCC1CC(=O)CC[C@@]21C (some centres not stated),/,/,/,/,0%
N#C/C(=C\c1ccco1)C(=O)NCc1ccccc1,i,i,-160%,-4%,5%
CCn1c2c(c(=N)c3c1CCC3)CCC2,i,i,-3%,6%,3%
COc1cccc(OCCn2cc(C=O)c3ccccc32)c1,i,i,3%,7%,3%
CCCCCn1c(=N)c(S(=O)(=O)c2ccccc2)cc2c(=O)n3ccccc3nc21,?,i,/,/,-1%
COCCNC(=O)/C(C#N)=C/c1ccc(O)cc1,i,i,-5%,-1%,1%
Cc1ccc(C)c(S(=O)(=O)N2CCCC2CNC(=O)C(=O)NCc2ccccn2)c1 (configuration not stated),i,i,18µM*,-21%,2%
NC(=O)c1nnn(Cc2cc(Cl)c(C(=O)c3ccc(Cl)cc3)c(Cl)c2)c1N,8.2µM*,?,/,/,7%
CCCCOC(=O)/C=C/c1ccc(OC(=O)OC)c(OC(=O)OC)c1,i,?,?,15µM*,1%
CCOCCc1nnc(N)s1,i,i,15µM*,8.2µM*,-5%[38.3 µM]
C/C(=N\NC(=O)C(C)Nc1cccc(Cl)c1)c1ccc([N+](=O)[O-])cc1 (configuration not stated),18µM*,i,-124%,-81%,11%
COc1ccc(Nc2nc(N3CCCC3)nc3ccccc23)c(OC)c1,?,i,?,18µM*,/
N#Cc1ccc(CN2CCN(CC(=O)NCCc3ccc(Cl)cc3Cl)CC2)cc1,18µM*,i,?,?,4%
COC(=O)c1cn(NC(=O)/C=C/c2cc(OC)ccc2OC)c(=O)c2ccccc12,8.2µM*,i,3%,-31%,-1%
SMILES,KB-V1 MDR tox,KB-3-1 cytotox,SW480 rerep,MCF10A rereplic,PINK1 modulator
Cc1cc(=O)n(Cc2ccc(F)cc2Cl)c2c1c(C)nn2C,?,i,/,/,4%
COc1ccc(NC(=O)/C(C#N)=C\C=C\c2ccco2)cc1,10µM*,7.3µM*,/,12µM*,4%
Cc1cc(-n2c(SCC(=O)NCCC3=CCCCC3)nc3n[nH]c(C)c3c2=N)ccc1Cl,i,i,26%,21µM*,0%
CC(CNC(=O)[C@@H](Cc1ccccc1)NC(=O)CC[C@H]1O[C@@H](n2ccc(=O)[nH]c2=O)[C@H](O)[C@@H]1O)c1ccccc1 (some centres not stated),i,i,/,/,0%
COc1ccc(-c2cc(C(F)(F)F)c(C#N)c(SCC(=O)O)n2)cc1,i,?,-2%,-6%,0%
N#Cc1cc(N2CCCCC2)c([N+](=O)[O-])cc1C#N,i,i,11%,?,1%
CNC(=O)c1ccsc1NC(=O)c1sc2ccccc2c1Cl,i,i,?,29µM*,3%
O=C(Nc1ccc(F)cc1)C(CCc1ccccc1)N1CCN(c2cccc(C(F)(F)F)n2)CC1 (configuration not stated),i,i,/,/,/
COc1ccc(CSC(=N)N)cc1[N+](=O)[O-],?,?,?,?,4%
COc1cccc(CNC(=O)c2c(OC)cc(=O)n3c2CCN(C(=O)c2ccc(Cl)cc2)CC3)c1,/,/,/,/,1%
Cn1c(=O)n(-c2ccc(C(C)(C)C#N)cc2)c2c3cc(-c4cnc5ccccc5c4)ccc3ncc21,i,?,/,/,0%[153 µM]
CC(C)c1ccc2c(c1)[C@H]1OCC[C@H]1[C@@H](c1cccs1)N2,2.3µM*,6.5µM*,9.2µM*,7.3µM*,3%
COCCn1c(SCc2cccc([N+](=O)[O-])c2)nc2ccccc2c1=O,12µM*,i,-7%,9%,0%
CCn1c(=N)c(S(=O)(=O)c2ccccc2)cc2c(=O)n3ccccc3nc21,i,i,2%,6.5µM*,8%
COCc1c(C(=O)N2CCN(c3ccccc3C)CC2)oc2ccccc12,21µM*,i,2%,17%,3%
N#CC1=C(N)Oc2c(ccc3cccnc23)C1c1cccnc1 (configuration not stated),?,?,2.6µM*,8.2µM*,23%
Cc1ccc(-n2ncc3c(SCc4cccnc4)ncnc32)c(C)c1,5.8µM*,i,2%,11%,4%
CC(=O)Nc1sc2c(c1C(c1cccc(Cl)c1)N1CCN(CCO)CC1)CCCC2 (configuration not stated),i,i,-4%,-1%,1%
CCn1c(CNC(=O)c2ccc(OC)c(OC)c2)nnc1SCC(=O)c1ccc(OC)cc1,?,i,-9%,1%,-2%
Cc1cccc(NC(=S)NCc2ccc3c(c2)cc(C)n3C)c1C,i,?,?,13µM*,4%
COC(=O)c1c(NC(=O)c2ccccc2C(=O)O)sc2c1CCC2,i,i,-2%,9%,2%
